PubChem BioAssay (NCI)
The panel holds about 83,000 compounds, 20% with a hit somewhere; the sample as a whole holds those more often.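 Cells were grown in 96-well plates and exposed to the test compound at a single concentration for 48 hours; results are reported as percent growth, with values below 10 considered active.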 Values without a mark were called inactive. Activity calls are given as the source filed them.

Legend:
Test in all cases: NCI-60 one-dose screen, 48 h (100 = growth as untreated, 0 = no growth, -100 = all killed)
Conditions in all cases: 10 µM unless noted
[1] = test system: NCI-H23 lung
[2] = test system: NCI-H226 lung
[3] = test system: NCI-H322M lung
[4] = test system: HOP-62 NSCLC
[5] = test system: NCI-H460 lung
[6] = test system: HOP-92 NSCLC
[7] = test system: NCI-H522 lung
[8] = test system: A549/ATCC NSCLC
[9] = test system: 786-0 renal
[10] = test system: COLO 205 colon
[11] = test system: DU-145 prostate
[12] = test system: K-562 leukemia
[13] = test system: MALME-3M melanoma
[14] = test system: MDA-MB-231 breast
[15] = test system: RXF 393 renal
[16] = test system: SF-268 CNS
[17] = test system: SF-295 CNS
[18] = test system: SF-539 CNS
[19] = test system: UACC-257 melanoma
[20] = test system: M14 melanoma

SMILES | growth [1] [%] | growth [2] [%] | growth [3] [%] | growth [4] [%] | growth [5] | growth [6] [%] | growth [7] | growth [8] | growth [9] [%] | growth [10] | growth [11] | growth [12] | growth [13] | growth [14] | growth [15] | growth [16] | growth [17] | growth [18] | growth [19] | growth [20]
C[C@H]1[C@H]2[C@H]3CC[C@@H]4[C@@]5(C)CC[C@H](O)C(C)(C)[C@@H]5CC[C@@]4(C)[C@]3(C)CC[C@]23CO[C@]1(C)[C@@H](C(=O)/C=C\c1cccnc1)C3 | 59.5 | 76.6 | 88.4 | 81.7 | 40.7% | 79.1 | 38% | 57.8% | 63.6 | 56.3% | 73.9% | 18% | 54.4% | 82.1% | 75.2% | 81.9% | 79.9% | 77.8% | 49.3% | 60.8%
O=C(N/N=C/[C@H](O)[C@@H](O)[C@@H](O)[C@H](O)CO)c1ccc(NC(=O)c2cccnc2)cc1 | 110 | 106 | 103 | 113 | 108% | 111 | 96.2% | 102% | 113 | 110% | 119% | 110% | 108% | 100% | 121% | 103% | 102% | 106% | 102% | 114%
O=C(CCN1C(=O)/C(=C/c2ccc(O)cc2)SC1=S)Nc1ccccc1 | 91.9 | 90.9 | 95 | 85.9 | 106% | 89.6 | 80.1% | 93.3% | 105 | 125% | 110% | 81.8% | 95.4% | 91.1% | 103% | 93.5% | 91% | 97.8% | 104% | 97.4%
O=C(/C=C/c1sc(Cl)nc1Cl)c1ccc(F)cc1 | 94 | 96.4 | 100 | 95.6 | 102% | 96.9 | 86.6% | 98.4% | 95.8 | 75.6% | 92% | 10% | 79.3% | 81.5% | 93.3% | 92.8% | 95.7% | 66.8% | 95.9% | 78.4%
N#Cc1c(-c2ccc(Cl)cc2)nc2c(c(-c3ccccc3)nn2-c2ccccc2)c1-c1ccc(O)cc1 | 49 | 65.9 | 70.8 | 49.9 | 25.1% | 56.4 | 55.6% | 41.9% | 17.7 | 52.6% | 50.8% | 8.36% (active) | 61.5% | 36.5% | -27% (active) | 46.6% | 1.71% (active) | 11.2% | 85.2% | 38.3%
CCCCCCCCCCCCCCCCCCOc1ccccc1CCCOP(=O)(O)OCC[N+](C)(C)C | 93.5 | 92.3 | 113 | 59.3 | 14.1% | 33.4 | 67.9% | 54.8% | 85.1 | 31.6% | 75% | 69.2% | 89.5% | 78.2% | 11.1% | 62.5% | 52.4% | 91.4% | 88% | 77.7%
CCCCNC(=O)Oc1ccc(/C(=C(\C)c2ccc(Cl)cc2)c2ccc(OCCN(CC)CC)cc2)cc1 | 85.6 | 103 | 87.9 | 74.3 | 72.6% | 67.2 | 98.4% | 61.6% | 59.2 | 63.3% | 81.7% | 8.22% (active) | 65.1% | 70.2% | 79.4% | 65.5% | 85.2% | 71.7% | -1.69% (active) | 22.6%
CCOC(=O)CC1C(COC(=O)NC)OC(n2cnc3c(NC(=O)Nc4ccccc4)ncnc32)C1O[Si](C)(C)C(C)(C)C (stereo not given) | 81 | 55.5 | 91.1 | 77.4 | 13.2% | 62.1 | 45.3% | 51.3% | 72.5 | 67.4% | 58.7% | 28.7% | 53.5% | 71.7% | 35% | 59.9% | 66.1% | 33.4% | 59.2% | 57.1%
CCn1cnc2c1c(=O)[nH]c(=O)n2CC1CCC(CNS(=O)(=O)c2ccc(OC3CCOCC3)c(F)c2)CC1 (stereo not given) | 57.5 | 55.7 | 66.7 | 36.5 | 72.6% | 31 | 39.4% | 54.9% | 47.4 | 45.3% | 76.8% | 39.2% | 58.2% | 47.8% | 53.1% | 82.8% | 58.5% | 54.7% | 59.8% | 48.5%
NCCCNc1nc2ccccc2c2c(=O)c3cc(C(F)(F)F)ccc3sc12 | 49.6 | 86.8 | 56.8 | 52.7 | -69.7% (active) | 32.6 | -3.15% (active) | -16.6% (active) | 61.1 | -41.4% (active) | -0.179% (active) | -21.4% (active) | 87.1% | -35.2% (active) | 55.7% | 47.1% | 71.7% | -20% (active) | 96.1% | -26.9% (active)
O=c1c2cc(F)ccc2sc2c(N3CCCCC3)nc3ccccc3c12 | 95.8 | 86 | 90.1 | 99.3 | 109% | 84.2 | 98.5% | 96.2% | 95.8 | 106% | 107% | 112% | 104% | 98.9% | 104% | 102% | 101% | 102% | 97.3% | 96.8%
CCCCOc1nc2ccc(OC)cc2cc1-c1cc(-c2ccc(Cl)cc2)nc(-c2ccc(Cl)cc2)c1 | 102 | 103 | 99.7 | 110 | 107% | 97.6 | 98.7% | 99.3% | 112 | 112% | 114% | 106% | 100% | 93.5% | 101% | 99.8% | 98.1% | 98.3% | 99.6% | 111%
Nc1nc(Cl)cc(=O)n1Cc1ccccc1 | 88.1 | 87.6 | 89.6 | 97.8 | 105% | 88.3 | 86.7% | 94.6% | 101 | 114% | 98.9% | 106% | 93.2% | 92% | 101% | 103% | 95.5% | 96.2% | 93.1% | 93.3%
Cc1cc(Cl)ccc1NS(=O)(=O)c1ccc(-c2cnc(C3CC3)o2)cc1 | 31.1 | 27.7 | 50.7 | 48.5 | 12.2% | 58.3 | 13.5% | 28.4% | 28.6 | -11% (active) | 21% | 9.89% (active) | 68% | 26.2% | 16.2% | 47% | 16.9% | -19.1% (active) | 69.4% | 10.2%
CC([C@H]1CCC2C3CCC4C(=O)C(NC=O)=CC[C@]4(C)C3CC[C@@]21C)N(C)C (stereo not given in full) | 44.2 | 88.5 | 30.4 | 74.2 | -4.84% (active) | 41.7 | 96.1% | 45% | 46.1 | -80.1% (active) | 59.5% | 15% | -2.06% (active) | 11.2% | -53.3% (active) | -3.89% (active) | 36.6% | -45.6% (active) | -20.9% (active) | -33% (active)
